Screen size: about 4,400 compounds; about 390 (8.9%) showed an effect of 50% or more. What follows is part of a selection rich in strong results, with near analogues and random picks from the rest.
system: Trypanosoma brucei; test: DNDI: Inhibition of Human African Trypanosomiasis, SBRI 427, in vitro at 2 ug.mL-1; assay type: functional

SMILES | % inhibition
Cc1cn(/C(=N\O)c2ccc(Oc3ccc4oc5ccccc5c4c3)nc2)cn1 | 16%
N/C(=N\O)c1cccnc1Oc1cccc(C(F)(F)F)c1 | 46%
O/N=C(\NCC1CCCCC1)c1cccnc1Oc1c(F)cccc1F | 99%
Cc1ccc(-c2nc(CN3CC[C@H]4CCCC[C@@H]4C3)co2)cc1 | 25%
O/N=C(/c1cccnc1OC1CCC1)N1CCN(c2ccc(F)cc2)CC1 | 7%
CC(C)N1CCN(/C(=N\O)c2cccnc2Oc2cccc(C(F)(F)F)c2)CC1 | 101%
Cc1cccc(Oc2ccc(/C(=N/O)NC3CCc4ccccc43)cn2)c1 (stereo not drawn) | 10%
O/N=C(/c1ccc(Oc2cccc3cccnc23)nc1)N1CCN(c2ccccc2)CC1 | -27%
Cc1ccc(/C(=N/O)NCc2cc(F)ccc2F)c(Oc2cc(Cl)ccc2Cl)n1 | -39%
CCOc1ccc(-c2nc(CNC3CCN(Cc4ccccc4)C3)co2)cc1 (stereo not drawn) | 6%
C[C@H]1C(NCc2coc(-c3cccc(F)c3)n2)C[C@@H]2C[C@H]1C2(C)C (stereo partly drawn) | 99%
Brc1ccc(-c2nc(CN3CCCC3)co2)cc1 | 1%
CN(Cc1coc(-c2ccc(F)cc2)n1)C(c1ccccc1)c1ccccc1 | -2%
Cc1cc(C)cc(Oc2ccc(/C(=N/O)NCC3CCCCC3)cn2)c1 | 21%
O/N=C(\NCC1CCCCC1)c1ccnc(Oc2ccc(Cl)cc2)c1 | 98%
Cc1ccc(/C(N)=N/O)c(Oc2ccc(C(C)C)cc2)n1 | 31%
CC(C)c1ccc(Oc2ccc(/C(N)=N/O)cn2)cc1 | 23%

SMILES | % inhibition
COc1ccc(Oc2cc(/C(=N/O)NC3CCC3)ccn2)cc1 | 100%
CCC(CC)N/C(=N\O)c1ccc(Oc2c(F)c(F)cc(F)c2F)nc1 | 19%
CC1CC(C)CN(/C(=N\O)c2cccnc2Oc2ccccc2)C1 (stereo not drawn) | 10%
COCC(C)N/C(=N\O)c1cccnc1Oc1cccc(C(F)(F)F)c1 (stereo not drawn) | 1%
COCCN/C(=N\O)c1ccnc(Oc2ccc(Cl)cc2)c1 | 55%
COc1ccc(CN/C(=N\O)c2ccnc(Oc3cccc(C(C)C)c3)c2)cc1 | -1%
CCCN/C(=N\O)c1ccc(C)nc1Oc1cccc(C(C)C)c1 | 4%
CCCCC(CC)CNCc1coc(-c2ccccc2Br)n1 (stereo not drawn) | 8%
O/N=C(\NC1CCCC1)c1ccc(Oc2cc(Cl)ccc2Cl)nc1 | 99%
COCC(C)N/C(=N\O)c1cccnc1Oc1ccc(OC)cc1 (stereo not drawn) | -10%
O/N=C(\NCc1cc(F)ccc1F)c1cccnc1Oc1ccc(Cl)cc1 | 12%
FC(F)(F)c1ccc(-c2nc(CNc3ccc(Oc4ccccc4)cc3)co2)cc1 | 4%
Cc1ccc(Oc2cc(/C(=N/O)N3CCCCC3)ccn2)c2c1CCC2 | 19%
COc1ccc(Oc2ncccc2/C(=N/O)NCC2CCCO2)cc1 (stereo not drawn) | -15%
CC(C)(C)c1ccc(-c2nc(Cn3nc(N)cc3-c3ccccc3)co2)cc1 | 9%
Cc1ccc(/C(=N/O)NCC(C)(C)C)c(Oc2cc(Cl)ccc2Cl)n1 | 100%
